Screening results (PubChem)
The list is not random: actives were taken first. Their share in the collection is about 3.8%.
HSF1 activator = increases HSF-1 driven luciferase reporter signal; NIH3T3-HGL HSF-1 luciferase reporter, MG132, 8 h; 100% = twice DMSO control signal; activation, % at 9 µM; 1.7% of 300,000 active;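 active = mean replicate activation of at least 50% with a set share of replicates each reaching 50%; inconclusive = only one of those two conditions met; inactive = mean below 50% and too few replicates reaching it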;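 note: 0% = median of the neutral control wells and 100% = twice that signal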
MITF TRPM1 HTS = increases MITF-driven TRPM1 promoter luciferase signal | SK-MEL-5 TRPM1-promoter luciferase, 24 h; % of positive control, neutral wells = 0 | activation, % at 12.5 µM | 0.75% of 300,000 active;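 active = mean activation of at least 80% with every replicate also reaching 80%; inconclusive = mean reaches 80% but some replicate falls short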;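 note: 0% = neutral control wells and 100% = parthenolide positive control wells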
esBAF inh = SWI/SNF esBAF complex inhibition. reporter increase, % at 12.5 µM. 2% of 350,000 active. AID 602393. mouse ES cells, Bmi1-luciferase knock-in reporter, 24 h; 100% = twice the neutral-well signal; in the data active = activation above about 40%; inconclusive = no clear call, values can overlap the other calls;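 note: 0% = median of the plate's neutral control wells and 100% = double that signal; a rise in the Bmi1 reporter signal indicates esBAF inhibition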
Wnt act = activators of Wnt/beta-catenin signaling. Wnt/beta-catenin reporter cell assay, activator, plate reader. activation, % at 9.35 µM. 1.2% of 300,000 active; in the data active = activation above about 30%, passing the limit was not always enough; inconclusive = no clear call, values can overlap the other calls;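 note: 0% = neutral control wells and 100% = positive control wells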
HSF1 inh = HSF1 inhibition | NIH3T3-HGL HSE-luciferase, MG132-induced, luminescence 8 h; stronger effect = lower value | activity change, negative = inhibition, % at 7.5 µM (by protocol) | 0.77% of 300,000 active;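 active = more than half of replicate wells show activity change below -50%, luminescence cut by over half; inconclusive = some wells, but at most half, below -50%; inactive = no replicate well below -50%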;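 note: luciferase reports HSF-1 transcriptional activity via heat shock element; 0% = median of DMSO wells and -100% = zero luminescence signal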
Starred values were filed as active, the others as inactive; ? = inconclusive; nt = no result shown.

SMILES	HSF1 activator	MITF TRPM1 HTS	esBAF inh	Wnt act	HSF1 inh
O=C(Nc1cccc(Cl)c1)c1ccccc1	nt	78	42*	20	nt
C[C@H](CO)N1C[C@H](C)[C@H](CN(C)C(=O)Oc2ccccc2)OCc2cn(nn2)CCCC1=O	nt	nt	1	nt	nt
CC(C)NC(=O)N1[C@@H]2c3ccc(-c4ccccc4F)c(=O)n3C[C@@H]2[C@@H](CO)[C@@H]1C(=O)NC1CCC1	nt	nt	-1	nt	nt
Cc1ccc2c(CN3CCN(Cc4ccc5c(c4)OCO5)CC3)cc(=O)oc2c1C	18	-11	1	-2	-5
COc1ccccc1Nc1nc2ccccc2n2cnnc12	22	29	20	2	5
O=C(COC(=O)/C=C/c1cccs1)Nc1ccc(F)cc1	nt	2	-5	3	nt
CC(C)(C)C(=O)O/N=C(\N)c1ccc(-c2csnn2)cc1	34	106*	84*	53*	14
CCOc1ccc(NC(=O)CN(c2ccc(OC)cc2)S(C)(=O)=O)cc1	28	57	67*	nt	17
C[C@@H]1CN([C@H](C)CO)C(=O)c2cccc(NS(=O)(=O)c3ccccc3)c2O[C@H]1CN(C)C(=O)Nc1ccc(F)cc1	nt	nt	-3	nt	nt
CO[C@H]1CN(C)C(=O)c2cc(NC(=O)C3CC3)ccc2OC[C@H](C)N(Cc2ccc(F)cc2)C[C@@H]1C	nt	nt	0	nt	nt
C[C@@H]1CN([C@H](C)CO)C(=O)c2cc(C#CC3CCCC3)cnc2O[C@@H]1CN(C)C(=O)C1CC1	nt	nt	12	nt	nt
O=C(NNc1nc2c(F)cccc2s1)C1=COCCO1	4	-7	-1	0	-3
c1ccc(-c2ccc(-c3nc(-c4ccccn4)no3)cc2)cc1	-89	-99	-79	-11	-88*
Cc1coc(NC(=O)CSc2nc(-c3ccc(Cl)cc3)cc(C(F)(F)F)c2C#N)n1	-76	-19	-1	-7	-69*
Fc1ccc(-c2nc3ccc(Br)cn3c2Cc2cccc(F)c2)cc1	nt	nt	39	0	nt
COc1cccc(NC(=O)N(C)C[C@H]2Oc3ncc(C4=CCCCC4)cc3C(=O)N([C@@H](C)CO)C[C@H]2C)c1	nt	nt	10	nt	nt
COc1cccc(CNC2CCCC2)c1	-7	-4	-12	1	-4
CSc1nnc(-c2ccc(Cl)cc2Cl)o1	15	51	51*	nt	8
C[C@@H]1CN([C@@H](C)CO)C(=O)c2cc(C#CC3CCCCC3)cnc2O[C@@H]1CN(C)Cc1cccnc1	nt	nt	-2	nt	nt
C(=N\Nc1nc2ccccc2[nH]1)/c1ccccc1	199*	80	55*	0	138
COc1cc(/C=C/C(=O)N2CCCC2)cc(OC)c1OC	0	4	-6	1	1
O=S(=O)(Cc1cc(-c2ccc(Cl)cc2)no1)c1ccccc1	13	?	51*	-4	14
C[C@@H]1CN([C@@H](C)CO)C(=O)c2cc(NC(=O)C3CCCCC3)ccc2O[C@@H]1CN(C)S(=O)(=O)c1cn(C)cn1	nt	nt	-2	nt	nt
Cc1ccc(NC(=O)CN(C)C(=O)/C=C/c2ccc3c(c2)OCO3)cc1	nt	nt	-12	28	nt
COc1ccc(-c2csc(Nc3ncccn3)n2)cc1C	18	73	?	38*	14
SMILES	HSF1 activator	MITF TRPM1 HTS	esBAF inh	Wnt act	HSF1 inh
c1ccc(CSc2nnc(NC3CCCCC3)s2)cc1	nt	nt	nt	42*	nt
O=C(Nc1cccc(Cl)c1Cl)c1csc([C@@H]2O[C@H](CO)[C@@H](O)[C@H]2O)n1	nt	nt	50*	19	nt
CCCCCCOc1ccc(/C(C)=N/NC2=NCCN2)cc1[N+](=O)[O-]	?	-33	nt	-10	17
COC(=O)C1=C(C)N(CCCC(=O)O)C(=O)NC1c1ccc(-c2ccccc2)cc1 (stereo not given)	-5	1	4	0	-1
CCCCn1c(-c2ccco2)n[nH]c1=S	-11	-5	nt	-6	-3
Cc1noc(C)c1S(=O)(=O)Nc1ccc2c(c1)C(=O)N([C@@H](C)CO)C[C@@H](C)[C@H](CN(C)S(=O)(=O)c1ccccc1)OCCCC[C@@H](C)O2	nt	nt	0	nt	nt
COc1cccc(NC(=O)c2ccnc(N3CCC(C(=O)NCc4ccccc4OC)CC3)c2)c1	111*	43	73*	11	66
O=C(Nc1ccc2oc(-c3cccnc3)nc2c1)c1cccnc1	-7	nt	28	-11	-3
O=C(OCCc1cc2ccccc2c(=O)o1)c1cccs1	nt	93*	75*	0	nt
COc1ccc2cc(-c3[nH]ncc3CN3CCCCO3)ccc2c1	16	34	56*	3	6
Cc1c(C(=O)Nc2ccc(Cl)cn2)oc2ccccc12	9	23	45*	28	10
CN(C)C(=O)C[C@H]1CC[C@H]2[C@@H](COC[C@H](O)CN2S(=O)(=O)c2ccccc2)O1	nt	nt	-2	nt	nt
CC(=O)/C=C/n1c(=S)oc2ccccc21	141*	nt	nt	nt	111
O=C(Nc1ccc(-c2nc3cccnc3s2)cc1)c1ccc(Cl)nc1	15	89*	19	8	-7
C[C@H](CO)N1C[C@H](C)[C@H](CN(C)S(=O)(=O)c2ccc(F)cc2)OCCCC[C@H](C)Oc2ccc(NC(=O)c3ccncc3)cc2C1=O	nt	nt	0	nt	nt
CC(C)(C)c1ccc(C(=O)O/N=C(\N)c2ccccc2)cc1	-95	-66	-60	-17	-93*
CNC[C@@H]1OCCCC[C@H](C)Oc2ccc(NC(=O)Nc3ccc(C(F)(F)F)cc3)cc2C(=O)N([C@@H](C)CO)C[C@@H]1C	nt	nt	-9	nt	nt
Cc1cc(-c2nnc(CCC(=O)NCc3cccc(C(F)(F)F)c3)o2)no1	43	3	12	-2	29
O=C(c1cc(-c2ccc(O)cc2)on1)N1CCCCCC1	68*	84*	11	40*	54
O=C(NCc1ccco1)c1cc2c(s1)CCCCC2	29	50	57*	-5	30
Cc1ccc(C(=O)N/C(N)=N/c2nc3ccccc3o2)cc1	19	51	43*	nt	10
c1ccc(OCCSc2nc3ccccc3o2)cc1	-69	50	87*	nt	-61*
CCc1nnc(NC(=O)C2COc3ccccc3O2)s1 (stereo not given)	38	8	nt	nt	15
CO[C@H]1CN(C)C(=O)c2cc(NC(=O)Nc3ccc4c(c3)OCO4)ccc2OC[C@H](C)NC[C@@H]1C	nt	nt	55*	nt	nt
COC(=O)c1ccc(CN2C(=O)NC(Cc3c[nH]c4ccccc34)C2=O)cc1 (stereo not given)	-19	55	46*	4	-7
COc1ccc(-n2c(=O)c3c4c(sc3n(CC(N)=O)c2=O)CCCCC4)cc1	52*	-2	nt	-2	11
Cc1sc2nc3c4ccccc4c(NCc4ccco4)nn3c(=O)c2c1C	nt	85*	nt	nt	nt
COc1ccccc1CNC(=O)C1CCCN(c2cnccn2)C1 (stereo not given)	-21	25	-10	0	3
COC(=O)Cn1c(SCc2ccccc2)nc2ccccc21	29	41	49*	nt	22
Cc1ccc(N=Cc2nc(-c3ccco3)oc2O)cc1	49	104*	48*	37*	36
